In all, about 310,000 compounds went through this assay and about 14,000 (4.5%) showed an effect of 50% or more. Effects have a minus sign here. The full list was thinned out, with strong results kept by preference.
Molecular target: human ether-à-go-go-related gene (hERG) potassium channel (human, UniProt Q12809)
Experiment: primary screen, population patch clamp on CHO cells stably expressing hERG; higher = less effect of the substance
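Note: peak tail current of the secondary pulse compared with the same well before compound.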

Sequence of human ether-à-go-go-related gene (hERG) potassium channel (Q12809 whole entry, looked up): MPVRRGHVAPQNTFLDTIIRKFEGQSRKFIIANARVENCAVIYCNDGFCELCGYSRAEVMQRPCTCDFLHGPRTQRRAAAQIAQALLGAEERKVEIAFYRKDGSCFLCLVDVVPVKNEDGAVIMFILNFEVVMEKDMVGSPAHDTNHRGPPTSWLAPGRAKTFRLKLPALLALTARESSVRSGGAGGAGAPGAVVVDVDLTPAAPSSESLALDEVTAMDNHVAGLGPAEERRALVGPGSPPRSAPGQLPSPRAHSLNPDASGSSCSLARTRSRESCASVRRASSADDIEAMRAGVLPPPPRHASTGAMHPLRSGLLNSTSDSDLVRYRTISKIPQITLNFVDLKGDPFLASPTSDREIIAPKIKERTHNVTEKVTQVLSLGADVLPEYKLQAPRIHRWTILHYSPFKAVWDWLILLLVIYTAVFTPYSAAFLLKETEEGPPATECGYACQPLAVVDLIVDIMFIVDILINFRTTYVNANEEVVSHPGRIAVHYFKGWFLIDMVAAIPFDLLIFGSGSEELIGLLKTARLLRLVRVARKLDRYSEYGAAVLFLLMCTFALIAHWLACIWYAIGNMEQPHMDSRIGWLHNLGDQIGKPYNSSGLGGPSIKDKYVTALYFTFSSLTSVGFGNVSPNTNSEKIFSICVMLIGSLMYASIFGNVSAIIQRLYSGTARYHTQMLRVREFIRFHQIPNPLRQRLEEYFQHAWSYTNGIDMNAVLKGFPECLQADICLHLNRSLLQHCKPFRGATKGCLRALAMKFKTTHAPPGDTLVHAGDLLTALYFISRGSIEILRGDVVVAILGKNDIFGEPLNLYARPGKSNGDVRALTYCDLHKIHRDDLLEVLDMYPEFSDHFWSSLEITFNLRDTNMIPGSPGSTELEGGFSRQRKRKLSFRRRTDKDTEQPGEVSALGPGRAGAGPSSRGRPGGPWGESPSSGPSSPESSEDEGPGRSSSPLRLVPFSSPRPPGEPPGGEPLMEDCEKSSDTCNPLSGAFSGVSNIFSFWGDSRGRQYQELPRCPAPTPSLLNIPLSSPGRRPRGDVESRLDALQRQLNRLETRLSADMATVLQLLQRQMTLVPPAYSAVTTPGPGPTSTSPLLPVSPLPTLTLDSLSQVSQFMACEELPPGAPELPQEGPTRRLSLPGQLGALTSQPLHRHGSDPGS

Structure (SMILES) | hERG current change (%, negative = inhibition) at 10uM
CCN(CC(=O)Nc1c(F)cccc1F)C(=O)c1cccnc1SC | 6.33%
CN(C)CCOC(=O)C12CC3(C)CC(C)(CC(C)(C3)C1)C2.Cl | -7.13%
O=C(Nc1ccc(O)cc1)c1cc2n(n1)C(C(F)(F)F)CC(c1ccco1)N2 (centres unmarked) | -5.45%
CC(=O)Nc1ccc(NC(=O)C2CCCN(c3nnc(-n4cccc4)s3)C2)cc1 (centres unmarked) | 7.44%
CCCCCc1c(C)nc(NCc2ccccc2)[nH]c1=O | -4.44%
CCc1cc2c(=O)n(Cc3ccco3)c(SCC(=O)NCC3CCCO3)nc2s1 (centres unmarked) | -70.2%
O=S(=O)(Cc1cccc(C(F)(F)F)c1)c1ncn[nH]1 | 17.9%
O=C(C1CCN(S(=O)(=O)c2ccc(-n3cnnn3)cc2)CC1)N1CCCCC1 | -30.1%
CC1=NN(C(N)=S)C(=O)C1N=Nc1ccccc1C(=O)O (centres unmarked) | 22.1%
Cc1ccc(S(=O)(=O)c2c(C)nn(C(C)(C)C)c2OC(=O)c2ccc(Br)o2)cc1 | 7.32%
O=C(O)C(=O)O.OC(CNC1CCCc2ccccc21)COc1c(Cl)cccc1Cl (centres unmarked) | -56.5%
COc1ccc(N2CCN(S(=O)(=O)c3ccc4c(c3)NC(=O)C(C)S4)CC2)cc1 (centres unmarked) | 6.85%
CC(=O)c1cccc(NC(=O)CN2CCN(S(=O)(=O)/C=C/c3ccccc3)CC2)c1 | -53.9%
O=C(C[n+]1cccc2ccccc21)c1ccc(NC(=O)c2ccccc2)cc1.[Br-] | 8.45%
O=C(NCC(c1cccnc1)N1CCOCC1)C1CCCCC1 (centres unmarked) | 5%
C=CCn1c(SCC(=O)NC2CCCC2)nc2sc(C)cc2c1=O | -5.84%
COCCNC(=O)Cn1cc(C(=S)N2CCCCC2)c2ccccc21 | 18.7%
O=C(COC(=O)CCc1c[nH]c2ccccc12)Nc1ccccc1C(F)(F)F | -5.09%
CN(C(=O)/C=C/c1ccc(F)cc1)C1CCCCC1 | -22.6%
COc1ccc(NC(=O)CN2CCCC2)cc1 | 15.7%
CCCCNC(=O)CS(=O)Cc1nc(-c2ccc(C)cc2)oc1C (centres unmarked) | -17.5%
O=C(NCc1ccc(Cl)cc1)C1CCN(S(=O)(=O)c2cccs2)CC1 | -3.7%
Cc1ccc(N(CC(O)CN2C(=O)NC(C)(C)C2=O)S(=O)(=O)c2ccc([N+](=O)[O-])cc2)cc1 (centres unmarked) | -32.7%
CC1CC(C)CN(CCOc2cccc(Cl)c2Cl)C1.O=C(O)C(=O)O (centres unmarked) | -35.9%
Cc1ccccc1C(=O)NCC(c1ccco1)N1CCc2ccccc21 (centres unmarked) | -55.7%
COc1cccc(C(=O)NC2CC3CCCC(C2)N3CC(=O)Nc2ccccc2)c1.Cl (centres unmarked) | -54.4%
Cc1ccc2occ(C(c3nnnn3C3CCCC3)N3CCN(C(=O)c4ccco4)CC3)c(=O)c2c1 (centres unmarked) | -45.7%

Structure (SMILES) | hERG current change (%, negative = inhibition) at 10uM
COc1cccc(OCC(O)CN2CCN(c3ccccn3)CC2)c1.Cl (centres unmarked) | -12.7%
COc1ccc(C(=O)CCN2CCCCCC2)cc1.Cl | -20%
c1nc(N2CCCCC2)c2[nH]cnc2n1 | 9.4%
COc1ccc(N2CCN(CCCN)CC2)cc1 | 8.6%
COc1ccccc1-n1cnnc1SCC(=O)c1cc(C)n(Cc2cccs2)c1C | -27.8%
CCc1ccc(Nc2n[n+](-c3ccccc3)c(/C=C/c3ccccc3)s2)cc1.[Cl-] | -69%
COc1ccc(C(=O)N/C(=C\c2ccco2)C(=O)NCCN2CCOCC2)cc1 | 8.33%
O=C(O)Cn1nnc(-c2ccc(OCc3ccccc3)cc2)n1 | 23.9%
CC(Sc1nnc(C2CC2)n1C1CC1)C(=O)Nc1cccc(S(=O)(=O)N2CCOCC2)c1 (centres unmarked) | -11.8%
O=C(NCCCn1ccnc1)/C(=C/c1cccs1)NC(=O)c1ccco1 | -50.8%
COc1cccc(N2CCN(CC(=O)Nc3ccc(-n4cnnn4)cc3)CC2)c1 | 7.28%
COc1cc(/C=C/C(=O)OCC(=O)N2CCN(C(=O)c3ccco3)CC2)ccc1O | 2.55%
Cc1ccc(CNCC(O)(c2ccccc2)c2ccc(F)cc2)cc1 (centres unmarked) | -45.6%
CCOC(=O)N1CCN(c2nc(-c3cccs3)nc3ccccc23)CC1 | -1.74%
O=C(NCC(c1ccco1)N1CCc2ccccc2C1)C(=O)Nc1cc(F)ccc1F (centres unmarked) | -52.3%
COc1ccc(N2CC(C(=O)N3CCN(C)CC3)CC2=O)cc1 (centres unmarked) | 15.4%
O=S(=O)(NCc1ccccc1)[C@@H]1CC2C=CC1C2 (some centres unmarked) | 1.81%
CCOc1ccccc1NC(=O)C(NCCc1ccc(OC)cc1)c1ccccc1 (centres unmarked) | -4.48%
Cc1ccccc1OCCCCn1c(CO)nc2ccccc21 | -45.1%
O=C(Nc1cccc(S(=O)(=O)N2CCOCC2)c1)c1ccc2ccccc2n1 | -1.59%
COc1ccc(CN2CCCC(CO)(Cc3ccc(F)cc3)C2)c(OC)c1OC (centres unmarked) | -71.1%
COc1ccc(Cl)cc1N(CC(=O)NCC(C)C)S(=O)(=O)c1ccc(C)c([N+](=O)[O-])c1 | 8.34%
CC(C)(C)OC(=O)N1C[C@H](O)C[C@H]1C(=O)OCC(=O)c1ccc([N+](=O)[O-])cc1 | -63.4%
CCN(CC)CCN(C(=O)Cn1nnc(-c2ccc(OC)c(OC)c2)n1)C(C(=O)NC1CCCC1)c1ccc(F)cc1 (centres unmarked) | -35.1%
C=CCn1c(=O)/c(=C/c2ccc(O)cc2)s/c1=C(/C#N)c1nnc2n1CCCCC2 | -16.6%
O=C(COc1ccc(C(=O)NCc2cccnc2)cc1)Nc1cccc(C(F)(F)F)c1 | -60.6%

From paper PMC4336329 (PLoS ONE, 2015)
